Source: the supplement of paper PMC10849652
Targets with a hit are over-represented here; the source holds about 7,900 in all. About 0.6% of all pairs of compound and target were hits. A number with no mark means an inactive call.

Experiments:
Assay in all cases: log2 fold change, soluble protein after heating vs DMSO (PISA); higher = thermal stabilisation; K562 cells, 10 uM, 30 min; active = over 0.2 and 3.5 SD of the protein, either way, in both replicates (recomputed)
[1] = compound: CC1=NC(=CC=C1)C2=C(N=C(N2)C(C)(C)C)C3=CC4=NC=CN=C4C=C3
Summary of the method: (§1)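 K562 cells at 2×10^6 cells/mL were given 10 μM compound for 30 min. Aliquots then went through 3 min of heating across 48°C-58°C, were pooled, and were extracted in PBS with 0.5% NP-40 at 4°C, and the supernatant after 21,000xg for 90 min was quantified by TMTpro 16plex LC-MS/MS with channel sums equalised. Thermal stability relative to control samples, from duplicates, is given as log2 fold change.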

[2] = compound: CCN(CC)Cc1ccc2cc(COC(=O)Nc3ccc(C(=O)NO)cc3)ccc2c1 [givinostat]
Summary of the method: as §1

[3] = compound: CCn1c(C(=O)N(C2CC2)C2CC2)cc2c3c(ncn3C)c(Nc3cc(C)n(C)n3)nc21
Summary of the method: as §1

[4] = compound: CCn1cc(-c2ccnc3[nH]c(-c4cccc(CN(C)C)c4)cc23)c(-c2ccc(NC(=O)N(C)C)cc2)n1
Summary of the method: as §1

[5] = compound: CN1C2=C(C3=C1C(=O)N(N=C3)CC4=CC(=CC=C4)N)SC(=C2)S(=O)C
Summary of the method: as §1

[6] = compound: CN1CCC(CNc2ccc3ncc(-c4cccc(OC(F)(F)F)c4)n3n2)CC1
Summary of the method: as §1

[7] = compound: CCN(CCCOc1ccc2c(Nc3cc(CC(=O)Nc4cccc(F)c4)[nH]n3)ncnc2c1)CCOP(=O)(O)O [barasertib]
Summary of the method: as §1

[8] = compound: CC[C@H](C)N1C=C(C2=C(C=C(C=C21)C3=CN=C(C=C3)N4CCNCC4)C(=O)NCC5=C(C=C(NC5=O)C)C)C
Summary of the method: as §1

[9] = compound: CN(CCOC1=CC=C(C=C1)C[C@H]2C(=O)NC(=O)S2)C3=CC=CC=N3 (racemic) [rosiglitazone]
Summary of the method: as §1

[10] = compound: CC1=C(C=C(C=C1)NC(=O)C2=CC(=CC=C2)N(C)C)NC(=O)C3=CC=C(C=C3)O
Summary of the method: as §1

[11] = compound: CC1=CC=C(C=C1)SC2=C3C=C(SC3=CN=C2)C(=O)N
Summary of the method: as §1

[12] = compound: CCCS(=O)(=O)Nc1ccc(F)c(C(=O)c2c[nH]c3ncc(Cl)cc23)c1F
Summary of the method: as §1

[13] = compound: CCCc1cc(C)[nH]c(=O)c1CNC(=O)c1cc(-c2ccnc(N3CCN(C)CC3)c2)cc2c1cnn2C(C)C
Summary of the method: as §1

[14] = compound: CC[C@@H]1C(=O)N(C)c2cnc(Nc3ccc(C(=O)N[C@H]4CC[C@H](N5CCN(CC6CC6)CC5)CC4)cc3OC)nc2N1C(C)C [volasertib]
Summary of the method: as §1

[15] = compound: CC1=C(C=C(C=C1)NC(=O)C2=CC(=CC=C2)C(C)(C)C#N)NC3=CC4=C(C=C3)N=CN(C4=O)C
Summary of the method: as §1

[16] = compound: CCCCN(Cc1ccc(C(=O)NO)cc1)C(=O)Nc1ccccc1 [Nexturastat A]
Summary of the method: as §1

[17] = compound: CCCS(=O)(=O)Nc1ccc(F)c(C(=O)c2c[nH]c3ncc(-c4ccc(Cl)cc4)cc23)c1F [vemurafenib]
Summary of the method: as §1

[18] = compound: CC[C@@H]1C(=O)N(C)c2cnc(Nc3ccc(C(=O)NC4CCN(C)CC4)cc3OC)nc2N1C1CCCC1
Summary of the method: as §1

[19] = compound: CC[C@H](C)[C@@H](C(=O)N[C@@H]([C@@H](C)O)C(=O)N[C@@H](CC(C)C)C(=O)[C@]1(CO1)C)NC(=O)[C@H]([C@@H](C)CC)N(C)C(=O)C [epoxomicin]
Summary of the method: as §1

[20] = compound: CN(C)CC(=O)Nc1ccc2[nH]c(=O)c3ccccc3c2c1
Summary of the method: as §1

Sequence of UniProt Q02156 (Q02156 whole entry, looked up): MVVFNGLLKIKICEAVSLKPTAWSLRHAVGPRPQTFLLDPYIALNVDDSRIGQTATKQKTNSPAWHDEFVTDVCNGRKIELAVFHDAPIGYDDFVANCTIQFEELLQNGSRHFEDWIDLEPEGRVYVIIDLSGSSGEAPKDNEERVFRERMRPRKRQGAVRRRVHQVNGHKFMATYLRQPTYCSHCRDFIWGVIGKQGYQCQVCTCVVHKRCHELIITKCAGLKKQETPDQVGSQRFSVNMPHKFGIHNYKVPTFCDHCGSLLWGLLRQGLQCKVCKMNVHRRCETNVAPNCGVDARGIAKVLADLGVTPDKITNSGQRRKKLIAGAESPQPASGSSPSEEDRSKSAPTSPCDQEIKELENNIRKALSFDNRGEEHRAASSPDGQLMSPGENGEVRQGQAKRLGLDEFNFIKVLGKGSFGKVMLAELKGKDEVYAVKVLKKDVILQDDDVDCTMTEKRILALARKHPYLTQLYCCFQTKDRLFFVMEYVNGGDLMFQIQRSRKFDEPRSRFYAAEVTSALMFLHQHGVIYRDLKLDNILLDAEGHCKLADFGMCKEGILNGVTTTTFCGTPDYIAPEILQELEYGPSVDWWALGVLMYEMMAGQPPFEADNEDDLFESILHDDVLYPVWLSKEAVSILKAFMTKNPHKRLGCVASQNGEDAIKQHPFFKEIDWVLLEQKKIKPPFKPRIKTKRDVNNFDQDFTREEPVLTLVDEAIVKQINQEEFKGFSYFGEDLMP
Sequence of UniProt Q9P1Y6 (Q9P1Y6 whole entry, looked up): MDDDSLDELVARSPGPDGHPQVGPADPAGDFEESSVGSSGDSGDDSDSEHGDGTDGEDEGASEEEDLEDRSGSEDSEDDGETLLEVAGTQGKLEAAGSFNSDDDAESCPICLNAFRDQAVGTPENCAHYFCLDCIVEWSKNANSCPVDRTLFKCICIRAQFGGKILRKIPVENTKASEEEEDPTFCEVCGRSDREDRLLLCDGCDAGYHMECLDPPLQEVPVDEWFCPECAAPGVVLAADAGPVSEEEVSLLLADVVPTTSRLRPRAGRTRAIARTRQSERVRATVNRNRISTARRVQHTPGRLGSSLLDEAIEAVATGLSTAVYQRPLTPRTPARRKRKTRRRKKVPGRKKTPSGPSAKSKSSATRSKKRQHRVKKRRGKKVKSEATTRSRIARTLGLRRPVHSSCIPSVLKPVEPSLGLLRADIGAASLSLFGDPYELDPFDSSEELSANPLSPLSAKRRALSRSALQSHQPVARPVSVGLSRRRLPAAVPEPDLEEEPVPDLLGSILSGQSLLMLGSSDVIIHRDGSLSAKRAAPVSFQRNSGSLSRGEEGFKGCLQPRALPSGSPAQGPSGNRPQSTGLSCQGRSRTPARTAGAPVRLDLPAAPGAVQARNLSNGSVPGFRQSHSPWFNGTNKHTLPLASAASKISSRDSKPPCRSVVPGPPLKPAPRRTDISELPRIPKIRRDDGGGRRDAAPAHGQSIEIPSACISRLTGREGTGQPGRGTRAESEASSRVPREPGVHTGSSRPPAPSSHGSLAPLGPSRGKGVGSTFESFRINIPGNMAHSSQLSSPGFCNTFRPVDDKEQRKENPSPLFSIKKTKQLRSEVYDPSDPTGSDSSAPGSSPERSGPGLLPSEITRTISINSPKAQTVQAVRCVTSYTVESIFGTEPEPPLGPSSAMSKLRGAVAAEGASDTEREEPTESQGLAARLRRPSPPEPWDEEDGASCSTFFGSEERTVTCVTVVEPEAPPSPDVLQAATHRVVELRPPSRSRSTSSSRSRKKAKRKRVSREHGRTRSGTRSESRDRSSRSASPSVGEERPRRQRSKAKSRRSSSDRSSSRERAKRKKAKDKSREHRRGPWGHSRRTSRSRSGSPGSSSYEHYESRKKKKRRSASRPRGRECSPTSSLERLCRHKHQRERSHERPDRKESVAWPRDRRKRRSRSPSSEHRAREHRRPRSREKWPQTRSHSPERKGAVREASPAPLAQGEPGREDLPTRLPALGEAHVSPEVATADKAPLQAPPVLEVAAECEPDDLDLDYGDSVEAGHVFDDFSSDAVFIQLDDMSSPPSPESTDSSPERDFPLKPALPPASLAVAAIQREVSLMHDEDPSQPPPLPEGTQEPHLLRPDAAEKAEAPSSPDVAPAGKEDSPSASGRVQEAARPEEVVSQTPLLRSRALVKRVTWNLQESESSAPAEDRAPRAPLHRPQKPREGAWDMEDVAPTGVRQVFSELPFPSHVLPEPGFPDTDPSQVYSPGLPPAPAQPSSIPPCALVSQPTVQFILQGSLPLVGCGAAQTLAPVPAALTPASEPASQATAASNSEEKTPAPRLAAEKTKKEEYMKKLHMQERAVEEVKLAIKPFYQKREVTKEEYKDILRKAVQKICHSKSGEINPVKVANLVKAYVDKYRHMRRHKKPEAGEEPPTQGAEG
Sequence of UniProt Q15126 (Q15126 whole entry, looked up): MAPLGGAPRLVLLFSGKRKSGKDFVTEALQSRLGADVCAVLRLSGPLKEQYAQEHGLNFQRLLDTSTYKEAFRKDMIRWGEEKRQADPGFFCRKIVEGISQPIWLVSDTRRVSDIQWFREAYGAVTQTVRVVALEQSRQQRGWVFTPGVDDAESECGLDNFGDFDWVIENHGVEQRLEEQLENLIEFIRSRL
Sequence of UniProt P53801 (P53801 whole entry, looked up): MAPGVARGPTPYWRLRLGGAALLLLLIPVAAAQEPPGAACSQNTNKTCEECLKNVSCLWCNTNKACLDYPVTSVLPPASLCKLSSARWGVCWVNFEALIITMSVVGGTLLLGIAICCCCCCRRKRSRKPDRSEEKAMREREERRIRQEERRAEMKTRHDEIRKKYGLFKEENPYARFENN
Sequence of UniProt P11309 (P11309 whole entry, looked up): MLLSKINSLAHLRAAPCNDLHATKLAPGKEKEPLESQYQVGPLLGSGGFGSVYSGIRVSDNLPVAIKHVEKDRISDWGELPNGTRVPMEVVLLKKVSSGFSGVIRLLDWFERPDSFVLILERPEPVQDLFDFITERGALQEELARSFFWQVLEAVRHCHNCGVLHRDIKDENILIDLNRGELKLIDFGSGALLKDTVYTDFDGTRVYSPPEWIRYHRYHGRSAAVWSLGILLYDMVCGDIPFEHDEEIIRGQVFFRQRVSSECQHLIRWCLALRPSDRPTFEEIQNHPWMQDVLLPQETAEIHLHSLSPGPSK
Sequence of UniProt O94913 (O94913 whole entry, looked up): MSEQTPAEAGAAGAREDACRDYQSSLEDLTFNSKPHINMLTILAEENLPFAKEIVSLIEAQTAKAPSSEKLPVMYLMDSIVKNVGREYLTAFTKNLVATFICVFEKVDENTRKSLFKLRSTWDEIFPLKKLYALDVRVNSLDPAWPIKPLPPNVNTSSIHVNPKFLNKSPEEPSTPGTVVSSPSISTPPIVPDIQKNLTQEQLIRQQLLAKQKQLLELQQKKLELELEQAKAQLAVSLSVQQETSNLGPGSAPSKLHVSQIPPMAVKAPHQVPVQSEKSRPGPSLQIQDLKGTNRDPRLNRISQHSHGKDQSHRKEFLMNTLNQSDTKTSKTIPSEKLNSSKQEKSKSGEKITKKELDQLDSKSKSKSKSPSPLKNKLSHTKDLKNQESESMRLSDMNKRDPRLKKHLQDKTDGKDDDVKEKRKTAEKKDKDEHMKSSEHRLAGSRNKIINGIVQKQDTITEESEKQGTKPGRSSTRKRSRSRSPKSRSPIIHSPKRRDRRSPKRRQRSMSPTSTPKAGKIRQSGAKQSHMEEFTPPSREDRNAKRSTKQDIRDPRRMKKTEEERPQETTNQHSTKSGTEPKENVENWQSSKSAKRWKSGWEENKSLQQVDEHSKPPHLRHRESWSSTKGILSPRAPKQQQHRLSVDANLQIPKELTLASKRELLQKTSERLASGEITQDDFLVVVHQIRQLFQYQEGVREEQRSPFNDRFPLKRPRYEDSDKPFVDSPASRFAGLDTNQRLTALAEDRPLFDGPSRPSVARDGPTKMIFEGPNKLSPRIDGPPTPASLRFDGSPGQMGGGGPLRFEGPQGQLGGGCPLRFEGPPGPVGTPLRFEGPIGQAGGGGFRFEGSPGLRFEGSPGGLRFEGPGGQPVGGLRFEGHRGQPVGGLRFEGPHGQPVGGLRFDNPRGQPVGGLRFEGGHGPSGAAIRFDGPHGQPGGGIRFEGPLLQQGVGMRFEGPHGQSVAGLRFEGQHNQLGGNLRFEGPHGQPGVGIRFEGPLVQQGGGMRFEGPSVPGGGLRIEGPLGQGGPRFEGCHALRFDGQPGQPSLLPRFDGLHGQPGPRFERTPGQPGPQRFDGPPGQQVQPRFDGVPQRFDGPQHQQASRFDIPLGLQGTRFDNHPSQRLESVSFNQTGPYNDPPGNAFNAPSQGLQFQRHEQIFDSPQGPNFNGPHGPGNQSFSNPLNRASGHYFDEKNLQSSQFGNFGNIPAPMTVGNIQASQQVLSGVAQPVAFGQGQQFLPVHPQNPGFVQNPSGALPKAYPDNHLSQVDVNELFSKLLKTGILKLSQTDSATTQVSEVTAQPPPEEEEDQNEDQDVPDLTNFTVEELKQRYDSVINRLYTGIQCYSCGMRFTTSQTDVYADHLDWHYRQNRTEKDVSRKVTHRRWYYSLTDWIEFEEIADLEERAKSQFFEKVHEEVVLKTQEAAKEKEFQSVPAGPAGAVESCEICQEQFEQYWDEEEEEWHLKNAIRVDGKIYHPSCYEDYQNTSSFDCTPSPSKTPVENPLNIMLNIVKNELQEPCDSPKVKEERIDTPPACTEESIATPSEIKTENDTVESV
Sequence of UniProt O43924 (O43924 whole entry, looked up): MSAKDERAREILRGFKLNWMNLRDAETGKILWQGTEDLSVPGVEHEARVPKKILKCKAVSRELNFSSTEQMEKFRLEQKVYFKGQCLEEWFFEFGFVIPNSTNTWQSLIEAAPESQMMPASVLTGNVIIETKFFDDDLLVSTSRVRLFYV
Sequence of UniProt P28065 (P28065 whole entry, looked up): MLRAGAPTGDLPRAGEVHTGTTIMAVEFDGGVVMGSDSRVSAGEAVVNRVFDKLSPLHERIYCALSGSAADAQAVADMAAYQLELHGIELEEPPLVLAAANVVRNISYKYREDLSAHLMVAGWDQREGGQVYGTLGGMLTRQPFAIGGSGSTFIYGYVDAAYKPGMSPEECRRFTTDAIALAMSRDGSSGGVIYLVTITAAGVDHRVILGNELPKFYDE

Target	log2 fold change [1]	log2 fold change [2]	log2 fold change [3]	log2 fold change [4]	log2 fold change [5]	log2 fold change [6]	log2 fold change [7]	log2 fold change [8]	log2 fold change [9]	log2 fold change [10]	log2 fold change [11]	log2 fold change [12]	log2 fold change [13]	log2 fold change [14]	log2 fold change [15]	log2 fold change [16]	log2 fold change [17]	log2 fold change [18]	log2 fold change [19]	log2 fold change [20]
PUM1 (UniProt Q14671)	-0.028	0.08	-0.01	-0.084	0.078	-0.026	–	–	–	–	–	–	–	–	–	–	–	–	–	–
PPP1R12B isoform 6 (UniProt O60237)	–	0.252	-0.11	–	–	–	0.108	0.088	0.006	–	–	–	–	–	–	–	–	–	–	–
PHRF1 (UniProt Q9P1Y6)	–	0.034	0.035	–	–	–	–	–	–	-0.052	-0.034	-0.058	0.146	0.373	–	–	–	–	–	–
PRKCE (UniProt Q02156)	0.048	-0.393 (active)	-0.054	-0.067	-0.106	-0.16	0.013	0.099	0.068	–	-0.012	0.085	-0.02	-0.125	0.041	-0.242	0.077	-0.051	0.036	0.036
PDE4DIP (UniProt E9PS60)	0.013	0.016	-0.072	–	–	–	–	–	–	–	–	–	–	–	–	–	-0.214	0.047	–	0.095
PTEN isoform 2 (UniProt P60484)	0.064	-0.086	-0.071	-0.016	–	-0.098	–	–	–	-0.035	0.13	-0.016	–	0.05	–	–	–	0.024	–	–
PSMB9 (UniProt P28065)	-0.342	-0.179	-0.046	0.033	–	0.051	0.12	–	-0.057	–	-0.032	-0.047	–	0.008	-0.137	-0.233	-0.08	0.114	0.049	-0.043
PDE6D (UniProt O43924)	-0.117	-0.052	0.26	-0.29	-0.096	0.061	0.002	-0.179	-0.054	–	–	–	-0.028	–	-0.081	0.15	-0.022	–	0.105	0.05
PTTG1IP (UniProt P53801)	-0.062	-0.124	-0.176	-0.01	0.009	-0.771 (active)	-0.025	-0.154	0.011	–	-0.107	0.02	0.008	-0.05	0.122	-0.024	-0.059	-0.223	-0.017	-0.041
PCNX1 (UniProt Q96RV3)	–	–	–	–	–	–	0.026	-0.004	0.028	–	-0.373	-0.58 (active)	-0.035	0.132	–	0.106	0.025	0.331	-0.017	-0.064
PLCXD1 (UniProt Q9NUJ7)	–	–	–	–	–	–	-0.003	–	0.009	0.05	–	–	–	–	–	–	–	–	–	–
POLR2E (UniProt P19388)	-0.091	-0.007	-0.104	0.015	0.092	0.09	-0.03	0.018	0.01	-0.094	0	0.018	0.099	-0.067	–	0.005	0.031	0.027	0.065	0.034
PSD3 (UniProt Q9NYI0)	0.023	–	–	–	–	–	–	0.061	–	-0.059	-0.01	0.049	0.025	-0.108	–	–	-0.019	-0.019	–	0.004
PIM1 isoform 2 (UniProt P11309)	–	–	–	-0.068	–	2.26 (active)	–	–	–	–	–	–	-0.566	–	–	–	–	–	–	–
PMVK (UniProt Q15126)	–	-0.068	0.028	0.142	0.036	0.057	0.014	0.069	0.067	–	–	–	0.016	–	0.006	0.085	-0.041	–	0.003	0.018
PSMD8 (UniProt K7ERW6)	-0.283	–	–	–	–	–	–	–	–	–	–	–	–	–	–	–	-0.236	–	–	0.027
PCF11 (UniProt O94913)	-0.018	–	–	0.038	–	-0.03	-0.168	–	0.314	0.045	0.019	0.006	-0.3	-0.114	–	–	-0.058	-0.014	–	-0.078
